# Where “and” joins values, the source holds several entries; their conditions need not be identical. Equal entries are not always repeated.
# How the values were obtained:
# Assay in all cases: cell viability relative to vehicle control; higher = less cytotoxic
# Details in all cases: 10 µM
# K562 = tested on: K562
# Method in brief: (§1)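 Four leukaemia lines, as CRISPR-edited mutant clones and isogenic wild-type clones, were tested against Selleck bioactive, kinase and epigenetic probe libraries after removal of identity-inconsistent compounds. Cells were exposed to a single 10 µM dose for 48 h, and CellTiter-Glo luminescence was then read. Viability was calculated relative to the on-plate vehicle control.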
# MARIMO = tested on: MARIMO
# Method in brief: as §1
# MOLM14 = tested on: MOLM14
# Method in brief: as §1
# OCI-AML2 = tested on: OCI-AML2
# Method in brief: as §1
SMILES,cell viability (K562; SRSF2 genotype: SRSF2 P95H/wt),cell viability (K562; SRSF2 genotype: SRSF2 wt/wt),cell viability (MARIMO; SRSF2 genotype: SRSF2 P95H/wt),cell viability (MARIMO; SRSF2 genotype: SRSF2 wt/wt),cell viability (MOLM14; SRSF2 genotype: SRSF2 P95H/wt),cell viability (MOLM14; SRSF2 genotype: SRSF2 wt/wt),cell viability (OCI-AML2; SRSF2 genotype: P95H/wt),cell viability (OCI-AML2; SRSF2 genotype: wt/wt)
C#Cc1cccc(Nc2ncnc3cc(OCCOC)c(OCCO)cc23)c1 [OSI-420 (Desmethyl Erlotinib)],43.5% and 54.3%,44.4%,53.9%,49.5%,32.1%,29.9%,30.6%,37.5%
C/C=C(/C)C(=O)O[C@H]1[C@@H](OC(C)=O)c2c(ccc3ccc(=O)oc23)OC1(C)C [(+)-Praeruptorin A],92.3% and 98.4%,90.2%,84.5%,93.9%,82.8%,93.3%,90.3%,104%
CC1=C(C(=O)OC2CCCCC2)C(c2ccc([N+](=O)[O-])cc2)C2=C(CC(C)(C)CC2=O)N1 (stereo not given),30.9% and 13.9%,47.4%,84.3%,66%,10.5%,13.7%,52.6%,43.5%
"Cc1ccc2c(c1)C(=O)C1(O)CCN(c3ccccc3)C1=N2 (single isomer, unassigned; (-)) [(-)-Blebbistatin]",93.5% and 92.5%,94%,88.4%,98.6%,61.3%,60.7%,80.5%,90.4%
O=C(NCCO)c1cccc(-c2cc(Nc3ccc(OC(F)(F)F)cc3)ncn2)c1,12.1% and 23%,20.1%,69.5%,76.6%,93.2%,91.3%,65%,72.3%
COC(=O)[C@]12CCC(C)(C)C[C@H]1[C@H]1C(=O)C=C3[C@@]4(C)C=C(C#N)C(=O)C(C)(C)[C@@H]4CC[C@@]3(C)[C@]1(C)CC2 [Bardoxolone Methyl],2.03% and 0.75%,1.02%,0.23%,0.28%,0.15%,0.13%,0.19%,0.13%
O=C(NC[C@H]1CN(c2ccc(N3CCOCC3=O)cc2)C(=O)O1)c1ccc(Cl)s1 [Rivaroxaban (Xarelto)],87.3% and 85.4%,92.3%,92.5%,91.3%,96.8%,97.1%,90.8%,85.8%
Cc1c(NC(=O)c2ccc(C(C)(C)C)cc2)cccc1-c1cn(C)c(=O)c(Nc2ccc(C(=O)N3CCOCC3)cc2)n1,94% and 92.1%,90.8%,91.5%,97.4%,96.1%,93.4%,82%,87.4%
COc1cc(CCc2cc(NC(=O)c3ccc(N4CC(C)NC(C)C4)cc3)n[nH]2)cc(OC)c1 (stereo not given),68.8% and 79.7%,59.6%,46%,42.1%,14.4%,21.5%,8.06%,17.9%
Oc1cc(O)c(Cl)cn1 [Gimeracil],105% and 98.5%,92.4%,101%,109%,102%,107%,101%,111%

# From the supplement of paper PMC10981050
